Test results published in PubChem BioAssay (NCI).
Compounds without any hit were thinned out: in the full panel of roughly 79,000, 15% have a hit. Calls of active or inactive are those of the source. Cut-off read from the data, not from the text of the source: active = growth inhibition above about 70%; inactive = the rest.

Experiments:
[1] = NCI Yeast Anticancer Drug Screen. Data for the rad50 strain (AID 155);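 note: 0% = growth of vehicle-only cultures of the same strain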; settings: S. cerevisiae rad50 strain growth inhibition; at 50.0 µM; stronger effect = higher value
Method in brief: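 Genetically altered yeast (DNA repair pathway); compound treatment; growth inhibition vs vehicle ctrl.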

[2] = NCI Yeast Anticancer Drug Screen. Data for the mec2-1 strain (AID 157); settings: S. cerevisiae mec2-1 strain, at 50.0 µM, stronger effect = higher value
Method in brief: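 Strain: mec2-1 (DNA repair/cell cycle alteration). Compound exposure, then growth measured; inhibition expressed relative to vehicle.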

[3] = NCI Yeast Anticancer Drug Screen. Data for the sgs1 mgt1 strain (AID 161);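 note: 0% = growth of cultures given vehicle only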; settings: S. cerevisiae sgs1 mgt1 strain, at 50.0 µM, stronger effect = higher value
Method in brief: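 Genetically altered yeast, compound exposure, growth inhibition relative to vehicle.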

[4] = NCI Yeast Anticancer Drug Screen. Data for the cln2 rad14 strain (AID 165);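 note: 0% = growth equal to vehicle treated cultures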; settings: S. cerevisiae cln2 rad14 strain, at 50.0 µM, stronger effect = higher value
Method in brief: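 Compounds are applied to the cln2 rad14 yeast strain, and growth is then compared with that of vehicle-treated cultures to give inhibition.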

[5] = NCI Yeast Anticancer Drug Screen. Data for the bub3 strain (AID 167); settings: S. cerevisiae bub3 mutant strain, at 50.0 µM, stronger effect = higher value
Method in brief: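 Yeast carrying a defined mutation is treated with each compound, and growth is compared with that of vehicle-exposed cells to give inhibition.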

[6] = NCI Yeast Anticancer Drug Screen. Data for the mlh1 rad18 strain (AID 175); settings: S. cerevisiae mlh1 rad18 strain growth inhibition; at 50.0 µM; stronger effect = higher value
Method in brief: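 Read-out is yeast growth inhibition, calculated against vehicle-only controls. The compound was applied to a strain engineered with DNA damage repair alterations.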

Measured: growth inhibition

O=C(NCCCCNCCCNC(=O)c1ccc([N+](=O)[O-])cc1)c1ccc([N+](=O)[O-])cc1
inactive: [1] -5.5% | [2] 4.1% | [3] -11.1% | [4] -26.3% | [5] 4.4% | [6] -11.4%

CCCCCCNC(=O)c1ccc(C(=O)NCCCCCC)cc1
inactive: [1] 3.4% | [2] -13.3% | [3] -27% | [4] -19.5% | [5] 6% | [6] -31.9%

CCN(CC)CCC1CC/C(=C\c2ccc(OC)cc2)C1=O (stereo not given)
inactive: [1] 18.3% | [2] -4.35% | [3] 27.9% | [4] 21.1% | [5] -2.45% | [6] 21.9%

CCOC(=O)NN1C(=O)C(=P(c2ccccc2)(c2ccccc2)c2ccccc2)C(C(=O)OC)=C1C
inactive: [1] -4.05% | [2] 4.45% | [3] -6.75% | [4] 11.8% | [5] -6.65% | [6] -4.85%

N#CCCCN1CCOCC1
inactive: [1] 0.8% | [2] -20.9% | [3] -7.9% | [4] 15.7% | [5] 0% | [6] 3.6%

COc1ccc(NC(=O)C(=O)Cc2ccc([N+](=O)[O-])c([N+](=O)[O-])c2CC(=O)C(=O)Nc2ccc(OC)cc2OC)c(OC)c1
inactive: [1] 0.35% | [2] -36.1% | [3] -44% | [4] 17.8% | [5] 6.15% | [6] 8.05%

CC1(C)C/C(=C\c2cccc(Cl)c2)C(=O)c2ccccc21
inactive: [1] 11.8% | [2] 16.6% | [3] -0.75% | [4] -12.8% | [5] -5.65% | [6] 7.4%

COC(=O)C(CS)NC(=O)CNC(=O)CNC(=O)C(CCCCNC(=O)OCc1ccccc1)NC(=O)CNC(=O)C(CSC(c1ccccc1)(c1ccccc1)c1ccccc1)NC(=O)OCc1ccccc1 (stereo not given)
inactive: [1] -16.2% | [2] 2.75% | [3] -10.7% | [4] -17.2% | [5] -25.2% | [6] 0.2%

CCOc1ccccc1Br
inactive: [1] -2.05% | [2] 8.65% | [3] -2.05% | [4] -9.8% | [5] 1% | [6] -38.2%

NC(=O)CCCC(=O)c1cccc([N+](=O)[O-])c1
inactive: [1] -14.2% | [2] 2.2% | [3] -16.9% | [4] -42.9% | [5] -1.25% | [6] -25.4%

ClCCOCCOc1ccccc1Cl
inactive: [1] -24% | [2] -13.8% | [3] -8.1% | [4] -9.95% | [5] -22.1% | [6] -7%

NC(=O)C(CC(C(N)=O)C(N)=O)C(N)=O
inactive: [1] 7.5% | [2] 18.4% | [3] -8.45% | [4] -24.9% | [5] 7.7% | [6] -6.55%

O=S(=O)(CC(Br)c1ccccc1)c1ccccc1 (stereo not given)
inactive: [1] 44.7% | [2] 6.15% | [3] 5.05% | [4] -4.3% | [5] 60.5% | [6] 45%

Cn1c2ccccc2c(=O)c2c(O)cc3c(c21)CC(C1(C)CO1)O3 (stereo not given)
active: [1] 86.2% | [2] 79.6% | [3] 72% | [4] 80.7% | [6] 83.1%
inactive: [5] 42.5%

O=C(O)CC(=O)CC(=O)c1ccccc1
inactive: [1] -14.8% | [2] -18.5% | [3] -23.4% | [4] -30.7% | [5] -2.1% | [6] -7.4%

CCOc1ccc2nc(NC(=O)C(=O)C(C(=O)c3ccccc3F)C3OC(=O)c4ccccc43)sc2c1 (stereo not given)
inactive: [1] 10.9% | [2] 9% | [3] 2.65% | [4] 22.6% | [5] -1.2% | [6] 7%

CN(N)c1cnn(-c2ccccc2)c(=O)c1Cl
inactive: [1] -37.2% | [2] -48% | [3] -22.1% | [4] 19.4% | [5] 21.4% | [6] -36.6%

CC(C)(C(=O)Cc1ccccc1)c1ccccc1
inactive: [1] -29.5% | [2] -21.4% | [3] -10.2% | [4] 31.1% | [5] 0.2% | [6] -11.3%

O=S1C=Cc2ccccc21 (stereo not given)
inactive: [1] 9.8% | [2] 20.6% | [3] 13.1% | [4] 5.8% | [5] -0.7% | [6] 7.1%

C[N+](C)(C)CCOc1cccc(Br)c1
inactive: [1] 9.8% | [2] 14.5% | [3] 21.6% | [4] 29.8% | [5] 11.7% | [6] 23.9%

Oc1ccccc1C1N=NC2=C(CCCC2)N1O (stereo not given)
inactive: [1] -12.9% | [2] -26.4% | [3] -2.5% | [4] -12.1% | [5] 21.9% | [6] -7.15%

Fc1ccc(CSc2cnnc(SCc3ccc(F)cc3)c2SCc2ccc(F)cc2)cc1
inactive: [1] -23.2% | [2] 2.75% | [3] -20.2% | [4] -21.9% | [5] -13.9% | [6] -34.7%

CCOC(=O)Cn1c(=O)c2ccccc2c2cc([N+](=O)[O-])ccc21
inactive: [1] -6.45% | [2] 11.3% | [3] 13.2% | [4] 5.95% | [5] -3.65% | [6] -11.7%

Cc1ccc(S(=O)(=O)Nc2ccccc2)cc1
inactive: [1] 18% | [2] -27.9% | [3] 21% | [4] -20.2% | [5] 3.8% | [6] 37.3%

O=C1C=C(C2CCCCC2)C(=O)c2ccccc21
inactive: [1] 17% | [2] 2.6% | [3] 15.4% | [4] 18.3% | [5] 58.5% | [6] 10.3%

CCCCN(CCCC)CC(CC)N(CCCC)CCCC (stereo not given)
inactive: [1] -8.4% | [2] 1.8% | [3] -5.7% | [4] -38.6% | [5] 10.8% | [6] 7.35%

Cc1nnc2n(c1=O)CCCN2C
inactive: [1] -0.35% | [2] 6.2% | [3] 11.6% | [4] -11.8% | [5] 15.8% | [6] 13.4%

CC(=O)CC(=O)NN(C)C
inactive: [1] -4.8% | [2] -32.4% | [3] -28.9% | [4] 8.5% | [5] -36.4% | [6] 9.85%

O=C1CSC(=S)N1.[Cu+2]
inactive: [1] -7.9% | [2] -9.5% | [3] 7.7% | [4] -7.65% | [5] -4.5% | [6] 4.3%

CN(C)c1ccc(/C=c2/sc3nc(=O)c(-c4ccccc4NC(=O)C(F)(F)F)nn3c2=O)cc1
inactive: [1] 3.95% | [2] 2.65% | [3] -5.95% | [4] -12.1% | [5] -20.4% | [6] -5.15%

COc1c2occc2cc2ccc(=S)oc12
inactive: [1] 13.2% | [2] -10.4% | [3] 7.35% | [4] -4.6% | [5] -19.9% | [6] 23.1%

CC(C)(C)C(=CS(=O)/N=C/c1ccccc1)C(C)(C)C (stereo not given)
inactive: [1] -27.4% | [2] -33% | [3] -28.6% | [4] -7% | [5] -37% | [6] -9.85%

Cn1c(=O)c2c(nc3n2C(CCl)CO3)n(C)c1=O (stereo not given)
inactive: [1] 40.5% | [2] 12.8% | [3] 7.75% | [4] 9.5% | [5] 34% | [6] 32.4%

Oc1cncc2ccccc12
inactive: [1] 3.35% | [2] 5.2% | [3] 11.2% | [4] -1.35% | [5] 1.6% | [6] -4.85%

O=c1[nH]nc(Sc2ccccc2)c(=O)[nH]1
inactive: [1] -11.8% | [2] -3.4% | [3] -12.6% | [4] -10.4% | [5] -11.4% | [6] -14.9%

CC/C(=N/NC(=O)c1ccccc1)c1ccccc1
inactive: [1] -18.9% | [2] 9.5% | [3] 8.7% | [4] -19.4% | [5] 8.5% | [6] -17.7%

O=C(O)CC(=O)C(C(=O)O)C(CCc1ccccc1)C(C(=O)O)C(=O)CC(=O)O (stereo not given)
inactive: [1] -21.2% | [2] -13.6% | [3] -19.7% | [4] 10.2% | [5] -2.75% | [6] -11.4%

Cn1c(C(=O)NN)cc2cc(OCc3ccccc3)ccc21
inactive: [1] 30.1% | [2] 5.75% | [3] 7.2% | [4] 4.55% | [5] 13.2% | [6] 2.4%

O=C(Nc1nc2ncn(CC(COc3ccccc3)OC(=O)c3ccccc3)c2c(=O)[nH]1)c1ccccc1 (stereo not given)
inactive: [1] -9.85% | [2] 9.55% | [3] 6.5% | [4] 15.2% | [5] 12.2% | [6] -6.65%

CCOc1ccc(/C=N/O)cc1OCC
inactive: [1] -0.3% | [2] -10.1% | [3] -10.2% | [4] -25.6% | [5] -2.1% | [6] -2.6%
